In PubChem BioAssay (NCATS):
“And” between values parts separate entries of the source, which are not always exact repeats. Identical values can stand only once. Results filed as inconclusive are left out. The source made the active and inactive calls. Unless noted, calls come from the whole dose curve; as a rule, active = well fitted curve in either direction with a large enough effect (not every such curve was filed as active); inconclusive = small, poorly fitted or top-dose-only effect, or another doubt; inactive = flat fitted curve, though single readings scatter.

Key:
[1] = biological target: Lysosomal acid glucosylceramidase (Homo sapiens) (UniProt P04062); test: Glucocerebrosidase-p2 (AID 348; in the data active = potency below about 10 µM; note: potency is the fitted concentration of half-maximal effect); settings: purified GBA, blue fluorogenic substrate, 40 min
Outline: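 Compounds titrated from 0.6 nM upwards against 0.2 nM enzyme in pH 5.9 citric acid/KH2PO4, taurocholate, tween-20; blue fluorogenic substrate 80 uM, 40 min room temperature, stopped and read Ex 365/Em 440 for AC50.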

[2] = Stat Signaling Pathway (AID 446); settings: ME-180 SIE beta-lactamase reporter, IL-6 stimulated, 5 h;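 note: ME-180 cervical cancer cells given 40 pM IL-6 alongside compound; SIE-controlled beta-lactamase reporter measured as 460/530 nm FRET emission ratio; % is set by controls: 0 for no effect and ±100 for the full control effect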
Outline: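 ME-180 cells carrying a SIE-driven beta-lactamase reporter are stimulated with 40 pM IL-6 for 5 h at 37C in the presence of compound. The 460/530 nm FRET substrate ratio is read after 2.5 h at RT. Data are normalised to 300 pM IL-6 and to 125 nM JAK inhibitor controls.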

[3] = biological target: Glucocorticoid receptor (Homo sapiens) (UniProt P04150); test: GR-EFC Redistribution (AID 451; calls by dose curve; note: potency is the fitted concentration of half-maximal effect); settings: CHO-K1 GR-EFC translocation, beta-gal luminescence, 2 h
Glucocorticoid receptor (Homo sapiens), sequence (P04150 whole entry, looked up, the tested form may be a part): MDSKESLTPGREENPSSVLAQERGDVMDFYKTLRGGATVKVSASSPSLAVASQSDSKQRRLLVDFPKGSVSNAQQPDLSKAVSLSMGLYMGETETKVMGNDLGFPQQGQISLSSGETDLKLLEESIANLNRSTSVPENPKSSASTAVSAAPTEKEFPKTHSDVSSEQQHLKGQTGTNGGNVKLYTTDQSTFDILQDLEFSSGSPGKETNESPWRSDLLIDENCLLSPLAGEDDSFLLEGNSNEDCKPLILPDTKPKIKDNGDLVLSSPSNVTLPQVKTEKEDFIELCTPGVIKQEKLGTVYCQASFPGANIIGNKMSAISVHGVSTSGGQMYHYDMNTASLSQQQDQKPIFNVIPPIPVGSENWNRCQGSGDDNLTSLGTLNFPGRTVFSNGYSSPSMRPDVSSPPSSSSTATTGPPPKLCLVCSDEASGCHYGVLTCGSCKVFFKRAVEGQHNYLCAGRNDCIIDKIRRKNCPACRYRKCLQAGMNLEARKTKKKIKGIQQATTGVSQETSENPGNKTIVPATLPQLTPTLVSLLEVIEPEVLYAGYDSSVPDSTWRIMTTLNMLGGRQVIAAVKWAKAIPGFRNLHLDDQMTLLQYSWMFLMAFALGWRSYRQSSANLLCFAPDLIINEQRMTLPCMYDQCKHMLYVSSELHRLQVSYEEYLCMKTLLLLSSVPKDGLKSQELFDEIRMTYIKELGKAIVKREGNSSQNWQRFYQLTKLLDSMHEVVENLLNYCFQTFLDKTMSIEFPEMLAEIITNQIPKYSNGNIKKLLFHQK
Outline: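 CHO-K1 cells stably expressing nuclear-localized β-gal enzyme acceptor and GR fused C-terminally to the enzyme donor fragment; ligand-driven nuclear translocation restores β-gal by complementation. Compounds titrated up to 46 uM final, 2 h at 37 °C; luminescence read.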

[4] = biological target: Mitogen-activated protein kinase 10 (Mus musculus) (UniProt Q61831); test: JNK3 AlphaScreen Assay (AID 530); settings: JNK3 lysate, c-Jun phosphorylation; series mostly up to 57.1 µM;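 note: kinase came from lysate of stimulated human HepG2 cells; signal reports phosphorylation of biotinylated GST-cJun 1-79 at Ser73 with 10 µM ATP; % is set by controls: 0 for no effect and ±100 for the full control effect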
Outline: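 Inhibitors reduce antibody binding to phosphorylated biotin-cJun, lowering AlphaScreen luminescence. Lysates from HepG2 cells pre-activated by IL-1beta plus TNF-alpha supplied JNK3; compounds were titrated.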

[5] = biological target: 3',5'-cyclic-AMP phosphodiesterase 4B (Homo sapiens) (UniProt Q07343); test: qHTS Assay for Inhibitors of PDE-IV (AID 607; active = well fitted activation curve with a large enough effect in the main read-out, with a control signal flat, not every such curve was filed as active; note: % of control where 0% means no effect); settings: HEK293 ACTOne CNG channel cells, membrane potential fluorescence; series mostly up to 22.9 µM
3',5'-cyclic-AMP phosphodiesterase 4B (Homo sapiens), sequence (Q07343 whole entry, looked up): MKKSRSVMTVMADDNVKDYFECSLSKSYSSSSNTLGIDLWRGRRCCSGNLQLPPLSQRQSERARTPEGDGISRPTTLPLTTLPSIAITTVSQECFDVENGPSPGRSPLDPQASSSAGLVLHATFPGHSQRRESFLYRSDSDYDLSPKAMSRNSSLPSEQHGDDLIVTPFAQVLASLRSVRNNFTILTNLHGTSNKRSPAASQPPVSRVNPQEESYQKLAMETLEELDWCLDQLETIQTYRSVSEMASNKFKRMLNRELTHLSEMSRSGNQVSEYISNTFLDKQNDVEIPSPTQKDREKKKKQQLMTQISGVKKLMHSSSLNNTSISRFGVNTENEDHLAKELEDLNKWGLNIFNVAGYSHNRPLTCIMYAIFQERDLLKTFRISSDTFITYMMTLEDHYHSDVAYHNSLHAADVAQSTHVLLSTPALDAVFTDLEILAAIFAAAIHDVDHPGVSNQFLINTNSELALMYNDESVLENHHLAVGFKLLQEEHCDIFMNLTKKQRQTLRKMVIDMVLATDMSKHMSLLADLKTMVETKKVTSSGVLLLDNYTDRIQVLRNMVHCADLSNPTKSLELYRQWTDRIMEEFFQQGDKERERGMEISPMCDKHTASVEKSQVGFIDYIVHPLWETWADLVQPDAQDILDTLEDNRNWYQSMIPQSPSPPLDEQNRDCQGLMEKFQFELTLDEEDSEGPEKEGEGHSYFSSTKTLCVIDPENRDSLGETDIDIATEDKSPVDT
Outline: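 HEK293 ACTOne cells with CNG channel (1000/well), endogenous PDE4; membrane potential dye, compounds up to 22.9 uM final. Fluorescence Ex 535/Em 590; RO 20-1724 (100 uM final) as reference.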

[6] = qHTS Assay for Lipid Storage Modulators (AID 1519; calls by dose curve); settings: Drosophila S3 cells, BODIPY lipid droplet/cell ratio, laser cytometry, cells loaded with oleic acid
Outline: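 Cells seeded at 5,000 per well were treated with compounds over a concentration series and loaded with oleic acid (400 uM, as added). Lipid droplet fluorescence (488 nm excitation, 500-530 nm channel) was read by laser-scanning cytometry and normalized to 20 uM Triacsin C.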

[7] = AP1 Signaling Pathway (AID 357); settings: ME-180 (cervical carcinoma) AP-1-bla reporter, EGF-induced, beta-lactamase ratio, 5 h;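 note: ME-180 reporter cells stimulated with EGF at its EC50 level; % is set by controls: 0 for no effect and ±100 for the full control effect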
Outline: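 Cells are seeded overnight, exposed to compound titrations and an EC50 level of EGF for 5 hours at 37 °C, then loaded with CCF4 dye for 2.5 hours. Beta-lactamase activity under the AP-1 element is read as a blue/green ratio.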

[8] = biological target: Cytochrome P450 1A2 (Homo sapiens) (UniProt P05177); test: p450-cyp1a2 (AID 410; calls by dose curve; note: potency is the fitted concentration of half-maximal effect;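 for activity change, negative = inhibition: -100% = full effect of reference inhibitor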); settings: recombinant CYP1A2, luciferin-ME demethylation, luminescence; series mostly up to 57 µM
Cytochrome P450 1A2 (Homo sapiens), sequence (P05177 whole entry, looked up): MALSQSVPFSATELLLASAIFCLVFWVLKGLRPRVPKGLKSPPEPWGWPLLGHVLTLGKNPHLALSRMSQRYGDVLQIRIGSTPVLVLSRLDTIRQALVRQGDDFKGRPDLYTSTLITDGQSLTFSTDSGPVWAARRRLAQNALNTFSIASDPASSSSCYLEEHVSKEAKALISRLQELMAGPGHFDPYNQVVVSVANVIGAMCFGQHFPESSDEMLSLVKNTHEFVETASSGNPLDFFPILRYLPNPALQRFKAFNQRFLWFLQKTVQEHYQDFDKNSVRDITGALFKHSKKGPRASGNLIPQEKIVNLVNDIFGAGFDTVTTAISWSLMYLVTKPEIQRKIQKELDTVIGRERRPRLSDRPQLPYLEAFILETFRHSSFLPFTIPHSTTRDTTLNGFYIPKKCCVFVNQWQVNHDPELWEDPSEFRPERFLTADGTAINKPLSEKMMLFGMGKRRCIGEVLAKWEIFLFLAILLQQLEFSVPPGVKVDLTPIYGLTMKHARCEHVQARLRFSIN
Outline: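 20nM CYP1A2 with 100uM Luciferin-ME (at Km) in 100mM KPO4; compound preincubated 10 min, NADPH regeneration added, 60 min at room temperature. Luciferin quantified by luminescence after detection reagent; normalized to 57 uM furafylline.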

[9] = NFAT Signaling Pathway (AID 444); settings: Jurkat NFAT-bla M1, carbachol, beta-lactamase ratio, 5 h;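 note: carbachol stimulus at about its EC50 of 1 µM final; % is set by controls: 0 for no effect and ±100 for the full control effect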
Outline: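 Jurkat cells carrying an NFAT-driven β-lactamase reporter and co-transfected muscarinic M1 receptor were treated with compound plus carbachol (1 uM final, an EC50 level) for 5 h at 37 °C. CCF4 loading followed for 1 h at RT; 460/530 nm ratio gave %activity.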

[10] = biological target: Glucocorticoid receptor (Homo sapiens) (UniProt P04150); test: GR-GFP Redistribution (AID 450;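 active = compounds whose dose series gives a full or clear partial fitted curve of increased nuclear translocation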; note: potency is the fitted concentration of half-maximal effect); settings: U2OS GR-GFP nuclear translocation, laser cytometry, 2 h
[11] = biological target: Cytochrome P450 2D6 (Homo sapiens) (UniProt P10635); test: qHTS Assay for Inhibitors and Substrates of Cytochrome P450 2D6 (AID 891; active = well fitted curve in the direction sought with a large enough effect; an effect the other way counts as inactive or inconclusive; note: nearly all actives have a fitted effect of over 60% in size; note: potency is the fitted concentration of half-maximal effect); settings: recombinant CYP2D6, luciferin-ME EGE luminescence; series mostly up to 57.1 µM
Cytochrome P450 2D6 (Homo sapiens), sequence (P10635 whole entry, looked up): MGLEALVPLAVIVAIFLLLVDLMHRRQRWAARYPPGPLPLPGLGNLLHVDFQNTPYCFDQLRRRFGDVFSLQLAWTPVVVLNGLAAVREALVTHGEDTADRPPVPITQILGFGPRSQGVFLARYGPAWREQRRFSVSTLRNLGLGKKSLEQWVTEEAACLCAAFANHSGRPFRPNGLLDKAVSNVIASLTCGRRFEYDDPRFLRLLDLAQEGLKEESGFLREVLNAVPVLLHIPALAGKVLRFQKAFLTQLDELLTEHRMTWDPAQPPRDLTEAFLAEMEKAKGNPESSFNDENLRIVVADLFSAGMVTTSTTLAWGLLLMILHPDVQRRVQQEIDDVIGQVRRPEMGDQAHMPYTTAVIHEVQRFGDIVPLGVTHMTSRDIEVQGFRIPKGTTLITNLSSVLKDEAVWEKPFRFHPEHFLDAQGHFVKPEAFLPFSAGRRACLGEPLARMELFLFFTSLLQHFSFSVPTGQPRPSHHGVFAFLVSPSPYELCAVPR
Outline: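 Human CYP2D6 (5 nM) with 30 uM Luciferin-ME EGE (at Km) in 100 mM KPO4, compound preincubated 10 min, then NADPH regeneration system for 60 min at room temperature. Luciferin read by luminescence; normalized to 1.43 uM quinidine.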

[12] = biological target: Ubiquitin carboxyl-terminal hydrolase 1 (Homo sapiens) (UniProt O94782); test: Inhibitors of USP1/UAF1: Pilot qHTS (AID 504865; active = well fitted curve in the direction sought with a large enough effect; an effect the other way counts as inactive or inconclusive;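 note: rhodamine fluorescence freed from ubiquitin-rhodamine substrate followed over time; top concentration of the series differs between compounds; % is set by controls: 0 for no effect and ±100 for the full control effect; nearly all actives have a fitted effect of over 35% in size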); settings: purified USP1/UAF1, Ub-rhodamine cleavage fluorescence; series mostly up to 54.9 µM
Ubiquitin carboxyl-terminal hydrolase 1 (Homo sapiens), sequence (O94782 whole entry, looked up): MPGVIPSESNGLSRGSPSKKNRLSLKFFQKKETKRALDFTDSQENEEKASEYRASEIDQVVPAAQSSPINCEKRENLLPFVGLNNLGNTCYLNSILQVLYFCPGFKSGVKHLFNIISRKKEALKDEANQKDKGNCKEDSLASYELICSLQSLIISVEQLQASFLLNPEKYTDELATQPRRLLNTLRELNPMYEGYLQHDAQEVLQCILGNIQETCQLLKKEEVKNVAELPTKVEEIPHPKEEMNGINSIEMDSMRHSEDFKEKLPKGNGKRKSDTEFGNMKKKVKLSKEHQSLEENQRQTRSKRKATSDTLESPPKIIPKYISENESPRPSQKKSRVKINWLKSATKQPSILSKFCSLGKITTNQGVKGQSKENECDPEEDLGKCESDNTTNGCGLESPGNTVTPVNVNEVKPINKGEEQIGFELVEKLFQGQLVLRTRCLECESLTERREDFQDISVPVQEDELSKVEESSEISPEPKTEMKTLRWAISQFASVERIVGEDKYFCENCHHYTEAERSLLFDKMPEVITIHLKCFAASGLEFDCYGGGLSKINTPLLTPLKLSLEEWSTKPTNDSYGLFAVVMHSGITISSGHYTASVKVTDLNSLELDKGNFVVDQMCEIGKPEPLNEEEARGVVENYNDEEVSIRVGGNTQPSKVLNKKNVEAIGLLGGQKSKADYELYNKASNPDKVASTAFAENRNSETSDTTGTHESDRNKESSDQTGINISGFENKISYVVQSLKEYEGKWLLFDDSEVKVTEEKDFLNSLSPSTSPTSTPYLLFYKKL
Outline: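 In 50mM HEPES pH 7.8 containing 0.5mM EDTA, 1mM TCEP, 0.1 mg/ml BSA and 0.01% Tween-20, 1nM USP1/UAF1 is exposed to compound for 15 min, then Ub-Rho (150nM final) is added and fluorescence is read over time.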

[13] = biological target: Guanine nucleotide-binding protein G(i) subunit alpha-1 (Homo sapiens) (UniProt P63096); test: qHTS Assay for Inhibitors of RGS12 GoLoco Motif Activity (Green Fluorophore) (AID 879; active = well fitted curve in the direction sought with a large enough effect; an effect the other way counts as inactive or inconclusive;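 note: 0% = labeled peptide with Gαi1 and full inhibition = labeled peptide alone without protein; negative values mean loss of peptide binding seen as reduced polarization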); settings: Galphai1/FITC-RGS12 GoLoco peptide, fluorescence polarization; series mostly up to 57.1 µM
Guanine nucleotide-binding protein G(i) subunit alpha-1 (Homo sapiens), sequence (P63096 whole entry, looked up): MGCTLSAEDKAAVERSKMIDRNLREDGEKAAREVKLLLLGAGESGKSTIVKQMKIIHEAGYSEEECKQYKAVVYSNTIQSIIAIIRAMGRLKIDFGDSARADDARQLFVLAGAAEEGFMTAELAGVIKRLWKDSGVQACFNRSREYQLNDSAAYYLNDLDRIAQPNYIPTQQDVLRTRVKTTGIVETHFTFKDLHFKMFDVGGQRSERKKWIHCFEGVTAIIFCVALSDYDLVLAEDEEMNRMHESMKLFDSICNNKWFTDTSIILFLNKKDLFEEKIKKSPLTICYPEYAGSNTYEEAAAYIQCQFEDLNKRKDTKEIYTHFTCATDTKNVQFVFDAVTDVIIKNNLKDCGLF
Outline: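 Fluorescence polarization assay: 50 nM Gαi1 with 10 nM FITC-labeled RGS12 GoLoco peptide in 10 mM Tris pH 7.5, 150 mM NaCl, 0.1 mM GDP, 0.05% NP40, 10 min at room temperature with compound.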

[14] = qHTS Assay for Identification of Small Molecule Agonists for Thrombopoietin (TPO) Signaling Pathway (AID 917; active = well fitted curve in the direction sought with a large enough effect; an effect the other way counts as inactive or inconclusive; note: % is set by controls: 0 for no effect and ±100 for the full control effect); settings: TPO signaling pathway reporter cells, agonist qHTS, stimulated with TPO at its EC50; series mostly up to 38.5 µM
Outline: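 Luminescence from a Glycoprotein IIb promoter–driven luciferase reporter served as read-out in murine Ba/F3 cells carrying the human TPO receptor. Cells, deprived of IL-3 overnight, received compounds with 26 pM TPO and were incubated 24 hrs at 37 C.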

[15] = biological target: Pyruvate kinase (Leishmania mexicana) (UniProt Q27686); test: qHTS Validation Assay for Inhibitors of Leishmania Mexicana Pyruvate Kinase (AID 945; active = well fitted curve in the direction sought with a large enough effect; an effect the other way counts as inactive or inconclusive;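 note: 0% = DMSO only neutral control wells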); settings: purified L. mexicana pyruvate kinase, enzyme activity, E451W mutant enzyme; series mostly up to 57.5 µM
Pyruvate kinase (Leishmania mexicana), sequence (Q27686 2-499 E452W): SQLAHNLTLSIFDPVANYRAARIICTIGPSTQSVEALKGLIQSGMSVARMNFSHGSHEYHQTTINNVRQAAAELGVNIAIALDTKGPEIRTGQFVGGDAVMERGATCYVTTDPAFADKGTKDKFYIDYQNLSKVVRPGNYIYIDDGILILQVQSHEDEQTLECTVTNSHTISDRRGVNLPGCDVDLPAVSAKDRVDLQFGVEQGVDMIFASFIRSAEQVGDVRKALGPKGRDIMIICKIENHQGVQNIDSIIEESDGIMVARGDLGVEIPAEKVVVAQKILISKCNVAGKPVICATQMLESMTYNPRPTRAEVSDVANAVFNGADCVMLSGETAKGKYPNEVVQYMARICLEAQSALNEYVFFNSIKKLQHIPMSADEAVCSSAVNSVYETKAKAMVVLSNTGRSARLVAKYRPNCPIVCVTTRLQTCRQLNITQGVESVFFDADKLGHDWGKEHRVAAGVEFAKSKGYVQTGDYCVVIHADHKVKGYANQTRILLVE
Outline: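 LmPYK E451W 0.2 nM; 0.5 mM PEP, 0.1 mM ADP, 7 mM MgCl2, 50 mM KCl, imidazole pH 7.2, 0.01% Tween 20, 0.05% BSA; 1 h RT; PKLight luminescence; DMSO-normalized.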

[16] = biological target: Pyruvate kinase PKM (Homo sapiens) (UniProt P14618); test: qHTS Assay for Activators of Human Muscle Pyruvate Kinase (AID 954; active = well fitted curve in the direction sought with a large enough effect, not every such curve was filed as active;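 note: 0% = uninhibited enzyme and -100% = no enzyme or full thiadiazolimine inhibition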); settings: purified human muscle pyruvate kinase, luciferase-coupled luminescence, 1 h; series mostly up to 57.5 µM
Pyruvate kinase PKM (Homo sapiens), sequence (P14618 whole entry, looked up): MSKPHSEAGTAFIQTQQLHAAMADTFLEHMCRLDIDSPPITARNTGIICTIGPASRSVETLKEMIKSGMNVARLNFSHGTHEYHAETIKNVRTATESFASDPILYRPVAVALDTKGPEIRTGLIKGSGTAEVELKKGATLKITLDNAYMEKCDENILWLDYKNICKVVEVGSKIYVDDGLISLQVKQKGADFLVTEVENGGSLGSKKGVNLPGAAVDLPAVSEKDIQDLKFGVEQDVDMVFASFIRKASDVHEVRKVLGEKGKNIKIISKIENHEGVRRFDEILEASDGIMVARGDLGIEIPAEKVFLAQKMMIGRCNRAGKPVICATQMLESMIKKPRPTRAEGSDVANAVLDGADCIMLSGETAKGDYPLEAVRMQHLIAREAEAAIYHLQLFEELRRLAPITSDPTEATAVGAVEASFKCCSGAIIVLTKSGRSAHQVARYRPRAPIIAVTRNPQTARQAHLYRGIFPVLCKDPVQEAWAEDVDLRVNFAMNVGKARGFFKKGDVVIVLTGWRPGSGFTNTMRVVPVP
Outline: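 Purified human PKM2 (0.1 nM) with 0.5 mM PEP (Km) and 0.1 mM ADP in 50 mM imidazole pH 7.2, KCl, MgCl2, 1 h at room temperature; ATP formed read by coupled luciferase luminescence. Normalized to no-enzyme/110 uM thiadiazolimine inhibition; 0.3 nM enzyme column for activation.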

[17] = biological target: Alpha-galactosidase A (Homo sapiens) (UniProt P06280); test: Counterscreen for Glucocerebrosidase Inhibitors: qHTS Assay for Human alpha-Galactosidase at pH 4.5 (AID 992; active = well fitted curve in the direction sought with a large enough effect; an effect the other way counts as inactive or inconclusive; note: 0% is about no effect); settings: purified enzyme, fluorogenic substrate; series mostly up to 76.9 µM
Outline: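 Human enzyme (2 nM) with 80 uM 4-methylumbelliferyl alpha-D-galactopyranoside in 50 mM citric acid, 0.005% Tween-20, pH 4.5, 20 min at room temperature. Compounds 0.7 nM–77 uM; fluorescence Ex 365/Em 440 after pH 10 stop; AC50 from Hill fits.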

[18] = biological target: alpha-glucosidase (Oryza sativa, rice) (UniProt Q653V4); test: Counterscreen for Glucocerebrosidase Inhibitors: qHTS Assay for Rice alpha-Glucosidase at pH 5.0 (AID 997; active = well fitted curve in the direction sought with a large enough effect; an effect the other way counts as inactive or inconclusive;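 note: 0% = full activity with enzyme and -100% = basal without enzyme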); settings: rice alpha-glucosidase enzyme activity; series mostly up to 76.9 µM
Outline: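 Rice alpha-glucosidase (4 nM final) with 400 uM 4-methylumbelliferyl-alpha-D-glucopyranoside in citrate buffer pH 5.0, 20 min at room temperature, stopped at pH 10; fluorescence 365/440 nm, compounds 0.7 nM–77 uM, AC50 from Hill fits.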

[19] = qHTS profiling for inhibitors of Plasmodium falciparum proliferation (AID 504749; active = well fitted curve in the direction sought with a large enough effect; an effect the other way counts as inactive or inconclusive; note: potency is the fitted concentration of half-maximal effect;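 for activity, negative = inhibition: 0% = DMSO vehicle and full inhibition = artemisinin control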; for all read-outs here: nearly all actives have a fitted effect of over 60% in size); settings: P. falciparum in erythrocytes, SYBR Green DNA, 72 h; for activity, negative = inhibition: at 28.7 µM (top of the series)
Outline: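 Parasite proliferation within erythrocytes, 72 h exposure. Endpoint: SYBR Green I fluorescence after overnight lysis at room temperature. Controls: 0.29 uM artemisinin, DMSO.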

[20] = measured here: cell count channel max response
[21] = measured here: lipid channel max response

SMILES: O=C(c1cc(C(F)(F)F)cc(C(F)(F)F)c1)N1CCC2(CCCN(c3ccncc3)C2)CC1
- Potency [1]: > 11.4 µM (inactive)
- activity, negative = inhibition ([2]; at 7.69 µM (top of the series) unless noted): 16.9% (inactive)
- Potency [3]: > 46 µM (inactive)
- Potency [4]: inactive
- Potency [5]: inactive
- activity change, negative = inhibition ([6]; at 57.5 µM (top of the series)): 5.04% (inactive)
- max response [6, 20]: 8.86%
- max response [6, 21]: 16%

SMILES: C[C@@]12CC[C@@H]3c4ccc(O)cc4CC[C@H]3[C@H]1CC[C@H]2O
- activity change, negative = inhibition ([7]; at 17.2 µM (top of the series)): -5.6% (inactive)
- activity change, negative = inhibition ([7]; at 38 µM (top of the series)): -13.9% (inactive)
- Potency [8]: 10 µM (active) and 5.01 µM (active)
- activity change, negative = inhibition ([9]; at 17.2 µM (top of the series)): -19.1% (inactive)
- activity change, negative = inhibition ([9]; at 38 µM (top of the series)): -4.36% (inactive)
- Potency [10]: > 46 µM (inactive) and > 20.6 µM (inactive)
- Potency [3]: > 46 µM (inactive) and > 20.6 µM (inactive)
- Potency [4]: inactive
- Potency [5]: inactive
- Potency [11]: inactive
- activity change, negative = inhibition ([6]; at 25.7 µM (top of the series)): -0.875% (inactive)
- max response [6, 20]: -11.7%
- max response [6, 21]: -11.1%
- Potency [12]: inactive

SMILES: C[C@@]12CCC(=O)C=C1CC[C@@H]1[C@@H]2[C@H](O)C[C@]2(C)[C@@H]1CC[C@]2(O)C(=O)CO
- activity change, negative = inhibition ([7]; at 17.2 µM (top of the series)): 1.82% (inactive)
- activity change, negative = inhibition ([7]; at 38 µM (top of the series)): 1.86% (inactive)
- Potency [8]: inactive
- activity change, negative = inhibition ([9]; at 17.2 µM (top of the series)): -9.51% (inactive)
- activity change, negative = inhibition ([9]; at 38 µM (top of the series)): -0.823% (inactive)
- activity, negative = inhibition ([2]; at 17.2 µM (top of the series)): -0.993% (inactive)
- activity, negative = inhibition ([2]; at 38 µM (top of the series)): -22.1% (inactive)
- Potency [4]: inactive
- Potency [5]: inactive
- Potency [11]: inactive
- activity change, negative = inhibition ([6]; at 25.7 µM (top of the series)): -5.23% (inactive)
- max response [6, 20]: -11.2%
- max response [6, 21]: -16.6%
- Potency [12]: inactive

SMILES: CO[C@]1(NC(=O)CSCC#N)C(=O)N2C(C(=O)O)=C(CSc3nnnn3C)CS[C@H]21
- activity change, negative = inhibition ([7]; at 17.2 µM (top of the series)): 6.3% (inactive)
- activity change, negative = inhibition ([7]; at 38 µM (top of the series)): 6.07% (inactive)
- Potency [8]: inactive
- activity change, negative = inhibition ([9]; at 17.2 µM (top of the series)): -17.5% (inactive)
- activity change, negative = inhibition ([9]; at 38 µM (top of the series)): -10.8% (inactive)
- activity, negative = inhibition ([2]; at 17.2 µM (top of the series)): -13.5% (inactive)
- activity, negative = inhibition ([2]; at 38 µM (top of the series)): 0.96% (inactive)
- Potency [10]: > 46 µM (inactive) and > 20.6 µM (inactive)
- Potency [3]: > 46 µM (inactive) and > 20.6 µM (inactive)
- Potency [4]: inactive
- Potency [5]: inactive
- Potency [13]: inactive
- outcome [14]: inactive
- outcome [15]: inactive
- outcome [16]: inactive
- outcome [17]: inactive
- outcome [18]: inactive
- activity change, negative = inhibition ([6]; at 25.7 µM (top of the series)): -1.05% (inactive)
- max response [6, 20]: -7.44%
- max response [6, 21]: -5.83%
- Potency [12]: inactive
- activity, negative = inhibition ([19]; parasite line A): 11.9% (inactive)
- activity, negative = inhibition ([19]; parasite line B): 2.32% (inactive)

SMILES: C[C@@H](CCc1ccccc1)NC[C@H](O)c1ccc(O)c(C(N)=O)c1
- activity change, negative = inhibition ([7]; at 17.2 µM (top of the series)): 10.2% (inactive)
- activity change, negative = inhibition ([7]; at 38 µM (top of the series)): 8.69% (inactive)
- Potency [8]: inactive
- activity change, negative = inhibition ([9]; at 17.2 µM (top of the series)): -19.2% (inactive)
- activity change, negative = inhibition ([9]; at 38 µM (top of the series)): -1.34% (inactive)
- activity, negative = inhibition ([2]; at 17.2 µM (top of the series)): -0.55% (inactive)
- activity, negative = inhibition ([2]; at 38 µM (top of the series)): 4.03% (inactive)
- Potency [10]: > 46 µM (inactive) and > 20.6 µM (inactive)
- Potency [3]: > 46 µM (inactive) and > 20.6 µM (inactive)
- Potency [4]: inactive
- Potency [5]: inactive
- Potency [13]: inactive
- Potency [11]: 3.98 µM (active) and 2 µM (active)
- outcome [15]: inactive
- outcome [16]: inactive
- outcome [18]: inactive
- activity change, negative = inhibition ([6]; at 25.7 µM (top of the series)): -1.75% (inactive)
- max response [6, 20]: -10.3%
- max response [6, 21]: -13.3%
- Potency [12]: inactive
- Potency ([19]; parasite line B): 10 µM (active)
